Results from PubChem BioAssay AID463173 (ICCB-Longwood Screening Facility, Harvard Medical School, 2010).
In all, about 52,000 compounds went through this assay and about 4,300 (8.3%) were called active. The sample holds actives, similar compounds and a random draw of the others, so the mix is not that of the screen. A number with no mark means an inactive call. No stated cut-off is given here; in the data, active means survival mostly below about 52% (no sharp cut-off); inactive means mostly above about 56%.

These molecules were tested on DeltatarO mutant (assay: S. aureus survival, RN4220 and DeltatarO strains – OD600, teichoic acid synthesis inhibitors, primary screen (AID 463173)). Settings: S. aureus RN4220 wild type/DeltatarO growth, OD600, 18 h, stronger effect = lower value, screened at 18.75 µg/mL (by protocol).
With `COc1ccc(NC(=O)c2oc3c(c2C)-c2nn(Cc4c(F)cccc4Cl)cc2CC3)c(OC)c1` the survival was 72%.
For `O=C(NCc1ccccc1Br)c1ccc2c(c1)nc1n2CCOC1`, the survival was -1% (active).
For `CCCCOc1cccc(C(=O)Nc2cc(NC(=O)c3ccco3)ccc2OC)c1`, the survival was 23% (active).
`CCOC(=O)c1cc(C)n(CC2CCC(C(=O)Nc3ccc(C(=O)OC)cc3)CC2)c1C` (stereo not given) was tested, and the survival was 69%.
`COc1cc(OC)cc(-n2c(=O)c3ccccc3n(Cc3ccccc3C#N)c2=O)c1` was tested, and the survival was 128%.
In the case of `CCOC(=O)c1c(C)oc2ccc(N(C(=O)c3ccncc3)S(=O)(=O)c3ccc(CC)cc3)cc12`, the survival is reported as 60%.
`Cc1ccc(NS(=O)(=O)c2ccc3c(c2)N(C)C(=O)CC(=O)N3C)cc1Cl` was tested, and the survival was 72%.
In the case of `CC(C)Sc1ncc(Cl)c(C(=O)N(Cc2ccc(F)cc2)C2CCS(=O)(=O)C2)n1` (stereo not given), the survival is reported as 76%.
With `CC(C)Cn1c(=O)c2ccccc2n2c(-c3ccc(Br)cc3)nnc12` the survival was 94%.
`COc1ccc(OCc2nc3c4c(-c5ccc(OC)cc5)c(-c5ccc(OC)cc5)oc4ncn3n2)cc1` showed a survival of 70%.
For `O=C(Nc1sc2c(c1C(=O)NCc1ccco1)CCCC2)c1cc(=O)c2cc(Cl)ccc2o1`, the survival was 38% (active).
Molecule `CC1CCN(S(=O)(=O)c2ccccc2)CC1` has a survival of 104%.
Work on `Cc1ccc2oc(-c3ccc(NC(=O)c4oc5ccc(Cl)cc5c4C)cc3)nc2c1` yielded a survival of 66%.
With `CCc1c(C)sc(NC(=O)C2c3ccccc3Oc3ccccc32)c1C(=O)OC(C)C` the survival was 41% (active).
`COc1cccc(-c2nc(SCc3cc(=O)c4cc(Cl)ccc4[nH]3)n[nH]2)c1` showed a survival of 94%.
`Cc1ccc2nc(-c3ccccn3)c(Nc3ccc(F)cc3)n2c1` was tested, and the survival was 10% (active).
With `CCC(C(=O)Nc1cc(F)ccc1F)n1nc(-c2cc(C)ccc2C)ccc1=O` (stereo not given) the survival was 38% (active).
With `CCOC(=O)N1CCC(NC(=O)c2cnn(-c3ccc(OC)cc3)c2C2CCN(C(=O)OC(C)(C)C)CC2)CC1` the survival was 84%.
With `O=C(Nc1c(Cl)cccc1Cl)c1cc(-c2ccc3c(c2)OCO3)on1` the survival was 39% (active).
`O=C1CN(C(=O)Cc2ccccc2)C(c2ccc(F)cc2)c2cc(Br)ccc2N1` (stereo not given) gave a survival of 61%.
Molecule `CC(C)CCNC(=O)c1cnc2sc(N3CCCCCC3)nn2c1=O` has a survival of 78%.
In the case of `COC(=O)CC1Oc2ccc(Cl)cc2-n2cc(-c3ccccc3)nc21` (stereo not given), the survival is reported as 63%.
Work on `Cc1nnc(SCc2ccccc2)c2cc3sccc3n12` yielded a survival of 53%.
In the case of `Cc1ccc(OCCCCn2c(-c3ccc(Cl)cc3)nc3ccccc3c2=O)cc1`, the survival is reported as 68%.
With `c1ccc(NCc2ccncc2)cc1` the survival was 83%.
For `Cc1ccc(C2C=C(c3ccc(Cl)cc3)Nc3nc(NC(=O)c4ccco4)nn32)cc1` (stereo not given), the survival was 67%.
Work on `COc1ccc(N2CCN(C(c3ccccc3)c3nnc(-c4ccccc4Cl)o3)CC2)cc1` (stereo not given) yielded a survival of 49%.
With `CCn1cc2nc(SCc3cc(C)ccc3C)n(CCc3ccccc3)c(=O)c2n1` the survival was 67%.
`CN(C)c1ccc(C(=O)NC2CCSC2=O)cc1` (stereo not given) gave a survival of 66%.
`O=C(Nc1ccc(F)c(F)c1)c1cc(S(=O)(=O)NC2CCCC2)ccc1F` showed a survival of 118%.
`CCOc1cc(C(=O)N2CCn3c4c(c5cc(C)ccc53)CCCC42)cc(OCC)c1OCC` (stereo not given) showed a survival of 56%.
With `CCOC(=O)COc1ccc(C2C(C(=O)OC)=C(C)NC3=C2C(=O)c2ccccc23)cc1Cl` (stereo not given) the survival was 119%.
Molecule `CCCCOc1cccc(C(=O)N(Cc2ccc(Cl)cc2)C2CCS(=O)(=O)C2)c1` (stereo not given) has a survival of 54%.
`CCCOC(=O)c1c(NC(=O)c2cc3ccccc3c(=O)o2)sc2c1CCC(C)C2` (stereo not given) showed a survival of 112%.
Molecule `O=C(Nc1cc(Cl)ccc1O)c1nc2ncccn2n1` has a survival of 74%.
`O=C(NCCn1cc(SCc2ccc(C(F)(F)F)cc2)c2ccccc21)c1cccs1` gave a survival of 95%.
For `CC(=O)c1cccc(NC(=O)Cn2ccn3nc(-c4ccccc4)cc3c2=O)c1`, the survival was 83%.
For `CCOCCCn1c(SCC(=O)NCc2ccccc2)nc2c(sc3ccccc32)c1=O`, the survival was -5% (active).
With `Cc1ccc(C)c(NS(=O)(=O)c2ccc3c4c(cccc24)C(=O)N3)c1` the survival was 52% (active).
In the case of `CN(C)c1ccc(-c2nc(-c3ccccn3)no2)cc1[N+](=O)[O-]`, the survival is reported as 42% (active).
In the case of `COc1ccc(C(=O)Nc2ccccc2C(=O)Nc2ccccn2)cc1`, the survival is reported as 94%.
Molecule `CCOC(=O)CSc1nc2c([nH]c3ccccc32)c(=O)n1-c1ccc(OCC)cc1` has a survival of 99%.
`CC(C)(C)c1ccc(OCCOCCn2c(-c3ccc(Cl)cc3)nc3ccccc3c2=O)cc1` gave a survival of 115%.
`Cc1cc(C)c(NC(=O)Cn2ccn(-c3cccc(Cl)c3)c(=O)c2=O)c(C)c1` was tested, and the survival was 57%.
`COc1cc(C(CC(=O)Nc2ccc(C)c(F)c2)N2Cc3ccccc3C2=O)cc(OC)c1OC` (stereo not given) gave a survival of 93%.
`Cc1c(Cl)cccc1Nc1nc2ccc(C(=O)c3ccccc3)cc2n2cnnc12` showed a survival of 77%.
With `CCOc1ccccc1NC(=O)Cn1nc2c3cc(F)ccc3n(Cc3cccc(C)c3)cc-2c1=O` the survival was 72%.
`COc1cccc(Cn2c(=O)n(Cc3ccccc3)c(=O)c3c2c2cc(OC)ccc2n3C)c1` showed a survival of 64%.
With `N=C(N=Nc1c(O)n(Cc2ccccc2)c2ccccc12)SCC(=O)Nc1ccccc1` the survival was 23% (active).
With `CC(C)(C)OC(=O)N/N=C/c1cccc(O)c1` the survival was 79%.
Work on `CCSc1nnc(C2CCCN(CC(=O)NC3CCCCC3C)C2)n1CC` (stereo not given) yielded a survival of 74%.
`CCc1ccccc1NC(=O)Cn1c(=O)n(Cc2ccc(OC)cc2)c(=O)c2oc3ccccc3c21` showed a survival of 70%.
`Cc1c(NC(=O)Cc2ccc(Cl)cc2)cccc1-c1nc2cccnc2s1` was tested, and the survival was 114%.
With `CC1CCCN(C(=O)CCS(=O)(=O)c2cc3c(cc2Cl)NC(=O)CO3)C1` (stereo not given) the survival was 84%.
Work on `O=c1oc2cc(O)ccc2cc1-c1nc(-c2ccc(Cl)c(Cl)c2)cs1` yielded a survival of 101%.
Molecule `COC(=O)CN1C(=O)CSc2ccc(S(=O)(=O)Nc3ccc(Cl)cc3C)cc21` has a survival of 124%.
In the case of `CCN(CC)S(=O)(=O)c1ccc2oc(C(=O)NCc3ccccc3OC)c(C)c2c1`, the survival is reported as 71%.
Molecule `O=C(CSc1nc2ccccc2n1CC(=O)N1CCCC1)N1CCCCC1` has a survival of 85%.
`O=C(CSc1nc(-c2ccccc2)cc(=O)[nH]1)Nc1ccccc1` gave a survival of 77%.
`O=C(NC1CCCC1)c1ccc2c(c1)N(Cc1ccccc1F)C(=O)c1ccccc1S2` gave a survival of 81%.
